Source: PubChem BioAssay (NCATS)
Inconclusive results are not listed. Calls of active or inactive are those of the source. Unless noted, calls follow the shape of the dose curve; as a rule, active = well fitted curve in the direction sought with a large enough effect; inconclusive = small, poorly fitted or top-dose-only effect, or another doubt; inactive = no such curve, though single readings can be large; an effect the other way counts as inactive or inconclusive.

Key:
[1] = AP1 Signaling Pathway (AID 357; active = well fitted curve in either direction with a large enough effect, not every such curve was filed as active;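 also: ME-180 reporter cells stimulated with EGF at its EC50 level; % is scaled to controls: 0 for no effect and ±100 for the full control effect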); details: ME-180 AP-1-bla reporter, EGF-induced, beta-lactamase ratio, 5 h; at 7.69 µM (top of the series) unless noted
Procedure, shortened: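 Read-out was the 460nm/530nm emission ratio (excitation 405nm) after CCF4 loading for 2.5 hours at room temperature. Cells carried an AP-1-driven beta-lactamase reporter, were stimulated with EC50 EGF plus compound for 5 hours, and AC50 values came from titrations.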

[2] = molecular target: Cytochrome P450 1A2 (Homo sapiens) (UniProt P05177); experiment: p450-cyp1a2 (AID 410; calls by dose curve; also: potency is read from the fitted curve at half-maximal effect)
Procedure, shortened: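 Read-out is luminescence from luciferin produced by CYP1A2 demethylation of Luciferin-ME (100uM, at Km). Detection reagent stopped the 60 min NADPH-dependent reaction; signals were normalized to 57 uM furafylline.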

[3] = NFAT Signaling Pathway (AID 444; active = well fitted curve in either direction with a large enough effect, not every such curve was filed as active;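 also: carbachol stimulus at about its EC50 of 1 µM final; % is scaled to controls: 0 for no effect and ±100 for the full control effect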); details: Jurkat NFAT-bla M1, carbachol, beta-lactamase ratio, 5 h; at 7.69 µM (top of the series) unless noted
Procedure, shortened: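 Jurkat cells with NFAT-driven β-lactamase reporter and co-expressed M1 receptor, stimulated with carbachol (final 1 uM, ~EC50), compound titration, 5 h at 37 °C. CCF4 loaded 1 h at RT; 460/530 nm ratio gave %activity and AC50.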

[4] = Stat Signaling Pathway (AID 446; active = well fitted curve in either direction with a large enough effect, not every such curve was filed as active;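 also: ME-180 cervical cancer cells given 40 pM IL-6 alongside compound; SIE-controlled beta-lactamase reporter measured as 460/530 nm FRET emission ratio; % is scaled to controls: 0 for no effect and ±100 for the full control effect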); details: ME-180 (cervical carcinoma) SIE beta-lactamase reporter, IL-6 stimulated, 5 h; at 7.69 µM (top of the series) unless noted
Procedure, shortened: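 Emission at 460 and 530 nm (excitation 405 nm) reports SIE-controlled beta-lactamase in ME-180 cells. Cells received compound with 40 pM IL-6 for 5 hrs at 37 C; data scaled between 300 pM IL-6 and 125 nM JAK-inhibitor controls.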

[5] = molecular target: Mitogen-activated protein kinase 10 (Mus musculus) (UniProt Q61831); experiment: JNK3 AlphaScreen Assay (AID 530; active = well fitted curve in either direction with a large enough effect, not every such curve was filed as active;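 also: kinase came from lysate of stimulated human HepG2 cells; signal reports phosphorylation of biotinylated GST-cJun 1-79 at Ser73 with 10 µM ATP; % is scaled to controls: 0 for no effect and ±100 for the full control effect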)
Procedure, shortened: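 HepG2 lysate (IL-1b/TNFa pre-activated) + biotin-GST-cJun 1-79 + anti-pSer73 cJun; cpd titration, 15 min RT; ATP 10 uM start; Tris pH 7.6, MgCl2, DTT, vanadate; beads in EDTA buffer; AlphaScreen.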

[6] = qHTS Assay for Lipid Storage Modulators (AID 1519; calls by dose curve); details: Drosophila S3 cells, BODIPY lipid droplet/cell ratio, laser cytometry, cells loaded with oleic acid; for activity change, negative = inhibition: at 57.5 µM (top of the series)
Procedure, shortened: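 Cells seeded at 5,000 per well were treated with compounds over a concentration series and loaded with oleic acid (400 uM, as added). Lipid droplet fluorescence (488 nm excitation, 500-530 nm channel) was read by laser-scanning cytometry and normalized to 20 uM Triacsin C.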

[7] = molecular target: Dual specificity protein kinase CLK4 (Homo sapiens) (UniProt Q9HAZ1); experiment: qHTS Assay for Inhibitors of CDC-like Kinase 4 (Kinase-Glo Assay) (AID 1770); also: nearly all actives have a fitted effect of over 65% in size; also: potency is read from the fitted curve at half-maximal effect
Procedure, shortened: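 Luminescent ATP-depletion read-out (Kinase-Glo) after 4.5 h room-temperature reaction of Clk4 (25 nM final) with RS peptide (100 uM) and ATP (1 uM), pH 7.5 Tris buffer with MgCl2 and DTT.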

[8] = molecular target: Dual specificity protein kinase CLK4 (Homo sapiens) (UniProt Q9HAZ1); experiment: qHTS Assay for Inhibitors of CDC-like Kinase 4 (ADP-Glo Assay) (AID 1771); also: nearly all actives have a fitted effect of over 70% in size; also: potency is read from the fitted curve at half-maximal effect
Procedure, shortened: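 In this ADP-Glo format, 1 uM ATP and 100 uM RS peptide served as substrates for 25 nM Clk4 in Mg2+/EGTA/DTT/Triton buffer; reactions ran 1 hr at room temperature before luminescent ADP quantification.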

[9] = molecular target: Dual specificity protein kinase CLK4 (Homo sapiens) (UniProt Q9HAZ1); experiment: qHTS Assay for Inhibitors of CDC-like Kinase 4 (ADP-FP Assay) (AID 1795); also: nearly all actives have a fitted effect of over 60% in size; also: potency is read from the fitted curve at half-maximal effect
Procedure, shortened: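 Kinase activity was measured as ADP production using Transcreener orange tracer (4 nM) and ADP antibody (1 ug/mL) fluorescence polarization, with ADP calculated from a calibration curve. The 1 h reaction contained 6.25 nM Clk4, 1 uM ATP and 100 uM RS peptide at pH 7.5 with Mg2+.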

[10] = molecular target: Ubiquitin carboxyl-terminal hydrolase 1 (Homo sapiens) (UniProt O94782); experiment: Inhibitors of USP1/UAF1: Pilot qHTS (AID 504865);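 also: rhodamine fluorescence freed from ubiquitin-rhodamine substrate followed over time; top concentration of the series differs between compounds; % is scaled to controls: 0 for no effect and ±100 for the full control effect; nearly all actives have a fitted effect of over 35% in size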
Procedure, shortened: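 Deubiquitinase activity followed as kinetic rhodamine fluorescence release from 150 nM Ub-Rho. 1 nM USP1/UAF1 with compound, after 15 min room-temperature preincubation, in HEPES pH 7.8 buffer containing TCEP, EDTA, BSA and Tween-20.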

[11] = Primary qHTS for small molecule stabilizers of the endoplasmic reticulum resident proteome: Secreted ER Calcium Modulated Protein (SERCaMP) assay (AID 1508630); also: % is scaled to controls: 0 for no effect and ±100 for the full control effect
Procedure, shortened: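 The SH-SY5Y reporter protocol was run at 3 concentrations up to 38.3 uM (primary) or 11 concentrations (follow-up): 16 h compound, 100 nM thapsigargin for 4 h, then extracellular luciferase luminescence.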

[12] = molecular target: Glucocorticoid receptor (Homo sapiens) (UniProt P04150); experiment: GR-EFC Redistribution (AID 451; calls by dose curve; also: potency is read from the fitted curve at half-maximal effect); details: CHO-K1 GR-EFC translocation, beta-gal luminescence, 2 h
Procedure, shortened: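 CHO-K1 cells expressing nuclear EA and GR-ED fragments of b-gal; compounds titrated up to 46 uM final, 2 h at 37 C. GR nuclear translocation read as complemented b-gal luminescence after 1 h RT detection.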

[13] = molecular target: 3',5'-cyclic-AMP phosphodiesterase 4B (Homo sapiens) (UniProt Q07343); experiment: qHTS Assay for Inhibitors of PDE-IV (AID 607; active = well fitted activation curve with a large enough effect in the main read-out, with a control signal flat, not every such curve was filed as active; also: % of control where 0% means no effect)
Procedure, shortened: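 The readout is membrane depolarisation from a cAMP-sensing CNG channel, detected with a potential dye at ex 535/em 590. Cells were HEK293-derived (endogenous PDE-IV) at 1000 cells/well, titrated up to 22.9 uM final.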

[14] = molecular target: Lysosomal acid glucosylceramidase (Homo sapiens) (UniProt P04062); experiment: Glucocerebrosidase-p2 (AID 348; in the data active = potency below about 10 µM; also: potency is read from the fitted curve at half-maximal effect); details: purified GBA, blue fluorogenic substrate, 40 min
Procedure, shortened: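 Normal human glucocerebrosidase (0.2 nM) with blue fluorogenic substrate (80 uM final) in citrate/phosphate pH 5.9 with 10mM sodium taurocholate, 0.01% tween-20; 40 min RT, NaOH/glycine stop; fluorescence Ex 365/Em 440; AC50 from a titration from 0.6 nM upwards.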

[15] = molecular target: Glucocorticoid receptor (Homo sapiens) (UniProt P04150); experiment: GR-GFP Redistribution (AID 450;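 active = compounds whose dose series gives a full or clear partial fitted curve of increased nuclear translocation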; also: potency is read from the fitted curve at half-maximal effect); details: U2OS GR-GFP nuclear translocation, laser cytometry, 2 h
[16] = molecular target: Cytochrome P450 2C9 (Homo sapiens) (UniProt P11712); experiment: qHTS Assay for Inhibitors and Substrates of Cytochrome P450 2C9 (AID 883); also: % is scaled to controls: 0 for no effect and ±100 for the full control effect; nearly all actives have a fitted effect of over 60% in size
Procedure, shortened: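 Human CYP2C9 (10nM) with Luciferin-H at 100uM (its KM) in 25mM KPO4; compound preincubated 10 min at 37C, then NADPH regeneration for 60 min at 37C. Luciferin read by luminescence after detection reagent; normalized to 57uM sulphaphenazole as full inhibition.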

[17] = measured here: cell count channel max response
[18] = measured here: lipid channel max response

Chain of Cytochrome P450 1A2 (Homo sapiens) (P05177 whole entry, looked up): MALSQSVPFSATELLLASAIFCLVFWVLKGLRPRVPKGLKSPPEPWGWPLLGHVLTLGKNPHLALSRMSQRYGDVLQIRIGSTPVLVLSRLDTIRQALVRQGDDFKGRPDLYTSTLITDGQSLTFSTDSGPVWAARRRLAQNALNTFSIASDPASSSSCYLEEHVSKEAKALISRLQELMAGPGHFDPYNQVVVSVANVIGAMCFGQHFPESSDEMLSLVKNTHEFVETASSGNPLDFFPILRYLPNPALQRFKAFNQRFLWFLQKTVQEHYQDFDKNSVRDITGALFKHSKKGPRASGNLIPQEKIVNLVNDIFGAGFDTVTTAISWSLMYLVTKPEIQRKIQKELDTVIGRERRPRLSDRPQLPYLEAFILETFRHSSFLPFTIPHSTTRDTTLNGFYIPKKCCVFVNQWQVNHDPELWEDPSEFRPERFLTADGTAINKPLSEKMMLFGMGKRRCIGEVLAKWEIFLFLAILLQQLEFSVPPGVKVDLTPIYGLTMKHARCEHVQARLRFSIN
Chain of 3',5'-cyclic-AMP phosphodiesterase 4B (Homo sapiens) (Q07343 whole entry, looked up): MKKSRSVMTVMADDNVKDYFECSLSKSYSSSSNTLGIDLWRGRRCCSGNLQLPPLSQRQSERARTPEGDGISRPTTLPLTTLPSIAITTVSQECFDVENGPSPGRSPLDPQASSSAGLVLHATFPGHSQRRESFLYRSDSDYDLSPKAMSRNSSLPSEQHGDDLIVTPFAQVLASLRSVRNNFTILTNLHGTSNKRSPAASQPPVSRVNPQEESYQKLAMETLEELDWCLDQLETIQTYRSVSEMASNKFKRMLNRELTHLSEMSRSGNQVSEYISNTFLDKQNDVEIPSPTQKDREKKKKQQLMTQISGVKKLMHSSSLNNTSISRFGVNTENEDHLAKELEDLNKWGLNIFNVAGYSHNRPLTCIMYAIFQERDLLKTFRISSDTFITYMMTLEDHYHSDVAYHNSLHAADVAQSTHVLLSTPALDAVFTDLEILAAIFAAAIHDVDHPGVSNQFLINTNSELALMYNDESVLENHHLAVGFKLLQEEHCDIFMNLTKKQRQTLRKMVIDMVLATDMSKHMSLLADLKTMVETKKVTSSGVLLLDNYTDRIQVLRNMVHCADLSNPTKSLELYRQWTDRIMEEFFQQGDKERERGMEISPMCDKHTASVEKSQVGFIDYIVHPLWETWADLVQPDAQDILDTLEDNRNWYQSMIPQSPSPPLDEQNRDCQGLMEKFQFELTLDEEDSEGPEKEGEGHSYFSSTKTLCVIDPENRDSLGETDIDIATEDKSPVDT
Chain of Glucocorticoid receptor (Homo sapiens) (P04150 whole entry, looked up, the tested form may be a part): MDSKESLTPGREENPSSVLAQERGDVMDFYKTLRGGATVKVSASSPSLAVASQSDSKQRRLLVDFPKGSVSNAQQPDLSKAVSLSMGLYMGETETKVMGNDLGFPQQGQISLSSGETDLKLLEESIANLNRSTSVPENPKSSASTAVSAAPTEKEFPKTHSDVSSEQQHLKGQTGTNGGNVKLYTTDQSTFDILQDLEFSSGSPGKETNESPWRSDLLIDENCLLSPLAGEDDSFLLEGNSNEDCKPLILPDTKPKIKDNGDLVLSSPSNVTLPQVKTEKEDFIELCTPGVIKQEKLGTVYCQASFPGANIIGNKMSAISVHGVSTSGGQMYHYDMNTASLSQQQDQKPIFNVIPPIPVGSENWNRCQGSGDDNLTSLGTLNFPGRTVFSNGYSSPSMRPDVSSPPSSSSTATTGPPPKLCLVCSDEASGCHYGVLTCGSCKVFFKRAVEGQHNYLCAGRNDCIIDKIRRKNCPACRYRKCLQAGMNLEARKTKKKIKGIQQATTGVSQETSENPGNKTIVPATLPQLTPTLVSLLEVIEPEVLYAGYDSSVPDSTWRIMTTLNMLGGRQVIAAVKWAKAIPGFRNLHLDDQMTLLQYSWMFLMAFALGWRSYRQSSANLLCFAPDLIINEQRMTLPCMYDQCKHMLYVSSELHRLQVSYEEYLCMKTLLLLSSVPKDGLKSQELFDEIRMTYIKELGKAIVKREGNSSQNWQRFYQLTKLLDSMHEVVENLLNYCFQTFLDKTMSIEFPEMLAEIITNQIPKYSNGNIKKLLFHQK
Chain of Ubiquitin carboxyl-terminal hydrolase 1 (Homo sapiens) (O94782 whole entry, looked up): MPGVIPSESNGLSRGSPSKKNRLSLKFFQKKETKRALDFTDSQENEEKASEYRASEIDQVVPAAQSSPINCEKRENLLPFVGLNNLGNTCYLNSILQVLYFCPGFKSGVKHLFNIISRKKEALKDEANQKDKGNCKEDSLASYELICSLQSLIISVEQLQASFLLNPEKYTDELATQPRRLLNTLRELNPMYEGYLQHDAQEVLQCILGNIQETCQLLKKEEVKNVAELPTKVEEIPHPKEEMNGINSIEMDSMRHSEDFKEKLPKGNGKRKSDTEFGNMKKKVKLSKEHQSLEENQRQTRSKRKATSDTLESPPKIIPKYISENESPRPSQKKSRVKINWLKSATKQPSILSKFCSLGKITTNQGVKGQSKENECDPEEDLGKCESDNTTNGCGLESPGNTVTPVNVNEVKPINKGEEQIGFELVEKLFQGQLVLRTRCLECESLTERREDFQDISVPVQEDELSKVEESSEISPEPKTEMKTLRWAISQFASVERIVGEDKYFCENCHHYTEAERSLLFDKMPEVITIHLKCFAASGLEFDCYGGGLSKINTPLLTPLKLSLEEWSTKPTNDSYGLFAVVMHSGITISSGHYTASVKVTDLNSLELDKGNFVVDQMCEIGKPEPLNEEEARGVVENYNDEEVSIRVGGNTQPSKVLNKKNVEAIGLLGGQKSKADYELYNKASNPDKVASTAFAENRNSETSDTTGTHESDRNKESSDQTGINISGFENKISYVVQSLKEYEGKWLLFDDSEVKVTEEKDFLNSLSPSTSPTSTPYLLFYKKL
Chain of Dual specificity protein kinase CLK4 (Homo sapiens) (Q9HAZ1 whole entry, looked up): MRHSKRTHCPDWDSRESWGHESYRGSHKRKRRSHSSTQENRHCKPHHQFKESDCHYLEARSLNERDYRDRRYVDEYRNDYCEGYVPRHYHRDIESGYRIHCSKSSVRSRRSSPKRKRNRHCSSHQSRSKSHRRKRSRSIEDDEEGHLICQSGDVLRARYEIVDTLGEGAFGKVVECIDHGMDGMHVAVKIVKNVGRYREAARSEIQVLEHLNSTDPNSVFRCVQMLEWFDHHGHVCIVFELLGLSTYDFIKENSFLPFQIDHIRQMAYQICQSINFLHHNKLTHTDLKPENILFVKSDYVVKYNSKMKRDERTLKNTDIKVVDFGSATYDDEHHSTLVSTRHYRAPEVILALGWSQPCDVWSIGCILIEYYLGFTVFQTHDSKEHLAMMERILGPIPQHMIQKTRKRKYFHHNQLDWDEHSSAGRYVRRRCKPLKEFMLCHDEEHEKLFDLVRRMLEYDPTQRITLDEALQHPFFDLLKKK
Chain of Lysosomal acid glucosylceramidase (Homo sapiens) (P04062 whole entry, looked up): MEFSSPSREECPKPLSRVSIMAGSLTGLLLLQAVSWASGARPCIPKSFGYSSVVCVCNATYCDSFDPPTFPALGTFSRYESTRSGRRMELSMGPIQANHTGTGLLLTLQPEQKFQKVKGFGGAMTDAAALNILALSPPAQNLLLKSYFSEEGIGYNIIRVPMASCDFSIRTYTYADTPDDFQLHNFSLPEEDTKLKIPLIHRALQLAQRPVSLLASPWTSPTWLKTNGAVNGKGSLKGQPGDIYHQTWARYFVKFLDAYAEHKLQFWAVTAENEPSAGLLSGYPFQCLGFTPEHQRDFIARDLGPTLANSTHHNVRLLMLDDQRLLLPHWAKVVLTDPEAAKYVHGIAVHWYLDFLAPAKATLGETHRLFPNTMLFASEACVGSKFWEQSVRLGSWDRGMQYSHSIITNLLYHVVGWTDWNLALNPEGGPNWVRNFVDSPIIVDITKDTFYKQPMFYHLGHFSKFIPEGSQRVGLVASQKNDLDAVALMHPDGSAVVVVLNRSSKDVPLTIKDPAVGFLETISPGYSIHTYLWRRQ
Chain of Cytochrome P450 2C9 (Homo sapiens) (P11712 whole entry, looked up): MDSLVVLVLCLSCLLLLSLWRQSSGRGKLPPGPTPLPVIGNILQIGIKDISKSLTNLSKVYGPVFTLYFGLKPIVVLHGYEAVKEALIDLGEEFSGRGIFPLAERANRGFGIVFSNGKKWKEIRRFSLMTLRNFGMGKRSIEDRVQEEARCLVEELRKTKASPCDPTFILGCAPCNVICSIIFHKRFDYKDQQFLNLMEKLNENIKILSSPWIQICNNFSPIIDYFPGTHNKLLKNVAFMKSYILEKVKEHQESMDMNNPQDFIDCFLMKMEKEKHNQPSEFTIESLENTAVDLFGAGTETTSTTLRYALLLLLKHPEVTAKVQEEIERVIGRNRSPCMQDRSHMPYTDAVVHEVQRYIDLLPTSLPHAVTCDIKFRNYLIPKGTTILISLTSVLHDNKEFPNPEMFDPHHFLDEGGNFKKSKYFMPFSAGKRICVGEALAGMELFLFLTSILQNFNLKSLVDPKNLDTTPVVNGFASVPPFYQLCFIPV

COc1ccc(-n2c(=O)c(-c3cccs3)nc3cncnc32)cc1
inactive: activity change, negative = inhibition [1] -19.3% | activity change, negative = inhibition [3] 0.0711% | activity, negative = inhibition [4] -0.243% | outcome [5] | activity change, negative = inhibition [6] -10.8% | Potency [7] | Potency [8] | Potency [9] | Potency [10] | Potency [11]
11.5%: max response [6, 18]
active: Potency [2] 10 µM
28.9%: max response [6, 17]

CN1CCN(c2ccnc(-c3ccoc3)n2)CC1
inactive: activity change, negative = inhibition [1] 21.7% | activity change, negative = inhibition [3] -15.5% | activity, negative = inhibition [4] 11.2% | Potency [12] > 46 µM | outcome [5] | Potency [13] | activity change, negative = inhibition [6] 0.402% | Potency [7] | Potency [8] | Potency [9] | Potency [10] | Potency [11]
20.2%: max response [6, 17] | max response [6, 18]
active: Potency [2] 12.6 µM

COc1ccc(-c2nc3cnc(Oc4ccccc4)nc3n(CCC#N)c2=O)cc1
-12.9%: max response [6, 17]
-14%: max response [6, 18]
inactive: Potency [14] > 11.4 µM | activity change, negative = inhibition [3] -15.1% | activity, negative = inhibition [4] -20% | Potency [15] > 9.22 µM | Potency [12] > 46 µM | outcome [5] | Potency [13] | activity change, negative = inhibition [6] 1.13% | Potency [7] | Potency [8] | Potency [9] | Potency [10] | Potency [11]

COc1cccc(-c2ccc3ncnc(NCc4ccccc4)c3c2)c1
-2.9%: max response [6, 17]
inactive: Potency [15] > 46 µM | Potency [12] > 46 µM | outcome [5] | Potency [13] | activity change, negative = inhibition [6] -5.64% | Potency [10] | Potency [11]
active: Potency [7] 2 µM | Potency [8] 2.24 µM | Potency [9] 794 nM
-10.2%: max response [6, 18]

CN1CCN(c2ncc3nc(-c4ccc(Cl)cc4)c(=O)n(-c4ccccc4)c3n2)CC1
16.4%: max response [6, 18]
13.9%: max response [6, 17]
inactive: Potency [14] > 11.4 µM | Potency [15] > 9.22 µM | Potency [12] > 46 µM | Potency [13] | activity change, negative = inhibition [6] 4.1% | Potency [7] | Potency [8] | Potency [9] | Potency [10] | Potency [11]

O=c1c(-c2ccc(Cl)cc2)nc2cnc(N3CCOCC3)nc2n1-c1ccccc1
19.1%: max response [6, 18]
active: Potency [2] 2 µM
25.3%: max response [6, 17]
inactive: Potency [15] > 9.22 µM | Potency [12] > 46 µM | outcome [5] | Potency [13] | Potency [16] | activity change, negative = inhibition [6] -3% | Potency [7] | Potency [8] | Potency [9] | Potency [10] | Potency [11]

Cc1ccccc1-c1cc(N2CCN(C)CC2)ncn1
inactive: activity change, negative = inhibition [1] -0.925% | activity change, negative = inhibition [3] -7.69% | activity, negative = inhibition [4] -0.251% | Potency [15] > 46 µM | Potency [12] > 46 µM | outcome [5] | Potency [13] | activity change, negative = inhibition [6] -4.37% | Potency [7] | Potency [8] | Potency [9] | Potency [10] | Potency [11]
-4.04%: max response [6, 18]
3.49%: max response [6, 17]
